# Test results reported in PubChem BioAssay (Tox21).
# Records with an inconclusive call do not appear. A number with no mark means an inactive call. Activity calls are given as the source filed them. The call rests on the fitted dose curve; in most records, active means well fitted cell-killing curve with a large enough effect in the repeat runs; inconclusive means weak or mixed curves; inactive means no such curve, though single readings can be large or run the other way.
# Experiment: qHTS assay to identify small molecule antagonists of the peroxisome proliferator-activated receptor delta (PPARd) signaling pathway - cell viability counter screen (AID 743213); further: nearly all actives have a fitted effect of over 50% in size
# Conditions: PPARd-bla HEK293H viability, CellTiter-Glo luminescence, 17 h; series mostly up to 62 µM
# Excerpt: U.S. Tox21 Program National Center for Advancing Translational Sciences [NCATS] NIH Chemical Genomics Center [NCGC] U.S. Environmental Protection Agency [EPA] National Institutes of Environmental Health Sciences [NIEHS] National Toxicology Program [NTP] U.S. Food and Drug Administration [FDA] Tox21 Assay Overview: The peroxisome proliferator-activated receptors (PPARs) are lipid-activated transcription factors of the nuclear receptor superfamily with three distinct subtypes namely PPAR alpha, PPAR delta (PPARd) and PPAR gamma. All these subtypes heterodimerizes with Retinoid X receptor (RXR) and have different physiological functions. […] To identify the compounds that inhibit PPAR-delta signaling, GeneBLAzer PPAR delta UAS-bla HEK293H cell line (Invitrogen, Carlsbad, CA, USA) containing a beta-lactamase reporter gene under the control of an Upstream Activator Sequence (UAS) was used to screen the Tox21 compound library. The cytotoxicity of the Tox21 compound library against the PPARd-bla cell line was tested in parallel by measuring the cell viability using CellTiter-Glo assay (Promega, Madison, WI) in the same wells.
# Tox21 Assay Protocol Summary: PPARd-bla cells were dispensed at 3000 cells/5uL/well in 1536-well black wall/clear bottom plates using a Multidrop Combi (Thermo Fisher Scientific, Waltham, MA) dispenser. After the assay plates were incubated at 37 C and 5% CO2 for 5 h, 23 nL of compounds dissolved in DMSO, positive controls or DMSO only was transferred to the assay plate by a Pintool station (Kalypsys, San Diego, CA), followed by addition of 1ul L165041 (300 nM, final concentration in the wells). The assay plates were incubated at 37 C for 17 h, and then 1 uL of LiveBLAzerTM B/G FRET substrate was added using a Bioraptr Flying Reagent Dispenser (FRD) workstation (Beckman Coulter, Indianapolis, IN, USA). The assay plates were incubated at room temperature for 2 h and fluorescence intensity was measured by an Envision plate reader (PerkinElmer, Shelton, CT). For cell viability readout that measures cytotoxicity, 3 ul/well of CellTiter-Glo reagent was added into the assay plates using a Bioraptr FRD. After 30 min incubation at room temperature, the luminescence intensity in the plates was measured using a ViewLux plate reader (PerkinElmer).
# On the % scale 0 is the no-effect control and ±100 the full control effect.
Compound,outcome,"viability change, negative = cytotoxic"
C=CC(=O)CCCCC,inactive,
CSc1cnccn1,inactive,
COc1cc2c(cc1OC)CN(C(=O)[C@H](C)N[C@@H](CCc1ccccc1)C(=O)O)[C@H](C(=O)O)C2,inactive,
O=Cc1ccccc1Cl,inactive,
Nc1nc(-c2ccccc2)c(Br)c(=O)[nH]1,inactive,
CCCCCC/C=C/C(=O)OC,inactive,
CC(C)CO,inactive,
CCCCCCCCCCOC(C)=O,inactive,
CC1(C)Cc2cccc(N)c2O1,inactive,
C/C(=C1\CCOC(=O)S1)N(C=O)Cc1cnc(C)nc1N,inactive,
C/C(CC(C)C)=N\O,inactive,
CNCCS(=O)(=O)O,inactive,
CCCC(=O)Nc1ccc(OCC(O)CNC(C)C)c(C(C)=O)c1 (stereo not given),inactive,
CCCCCCCCCOC(=O)c1ccccc1C(=O)OCCCCCCCCC,inactive,
Cn1nnc2c(C(N)=O)ncn2c1=O,inactive,
CCCCOC(=O)[C@H](C)O,inactive,
CC(S)C(C)S (stereo not given),inactive,
Cn1c(=O)c2c(ncn2CCO)n(C)c1=O,inactive,
O=C(NCN1CCOCC1)c1cnccn1,inactive,
OC[C@H]1O[C@@H](O[C@@H]2[C@@H](CO)O[C@](O)(CO)[C@H]2O)[C@H](O)[C@@H](O)[C@H]1O,inactive,

Compound,outcome,"viability change, negative = cytotoxic"
CC(C)Cn1cnc2c1c(=O)n(C)c(=O)n2C,inactive,
CCO[Si](CC)(OCC)OCC,inactive,
CC1CCc2c(N3CCC(O)CC3)c(F)cc3c(=O)c(C(=O)O)cn1c23 (stereo not given),inactive,
CCCCOCCOC(=O)COc1ccc(Cl)cc1Cl,inactive,
COC(=O)/C=C\C(=O)O,inactive,
COc1ccc(CCO)cc1,inactive,
O=C[O][Al]([O]C=O)[O]C=O,inactive,
O=C1NC(c2ccccc2)(c2ccccc2)C(=O)N1COP(=O)(O)O,inactive,
C[C@H]1[C@@H](c2ccccc2)NC(=O)N1C,inactive,
CO[Si](CCCn1c(=O)n(CCC[Si](OC)(OC)OC)c(=O)n(CCC[Si](OC)(OC)OC)c1=O)(OC)OC,inactive,
N[C@@H](Cc1ccc(O)cc1)C(=O)O,,14.5% [at 13.7 µM]
CN1CCOC(c2ccccc2)c2ccccc2C1 (stereo not given),inactive,
CN(C)C(C)(C)CO,inactive,
CC(=O)C(C)O (stereo not given),inactive,
CCC(C)C(=O)OCCc1ccccc1 (stereo not given),inactive,
CC(C)(CO)C(O)C(=O)NCCCO (stereo not given),inactive,
CC(=O)CC(=O)OC(C)(C)C,inactive,
CC1c2ccccc2CN1NC(=O)c1ccc(Cl)c(S(N)(=O)=O)c1 (stereo not given),inactive,
COS(=O)(=O)O,inactive,
COc1cc2c(cc1OC)C(=O)C(CC1CCN(Cc3ccccc3)CC1)C2 (stereo not given),inactive,
